# Shiga inhibitor – inhibitors of Shiga toxin in Vero cells; inhibition, % at 38.7 µM; Vero cells, Shiga toxin protein synthesis inhibition reporter; actives 9.2% (n = 290,000); AID 2315; in the data active = inhibition mostly above about 28%, no sharp cut-off; inactive = mostly below about 43%; note: 0% is about no effect
# NS1 function inh – inhibitors of influenza NS1 protein function; Potency, µM (series often up to 46.1 µM), for the others: at the top dose activity, positive = more growth; actives 0.4% (n = 270,000); note: potency is the fitted concentration of half-maximal effect; actives are rising curves; nearly all actives have a fitted effect of over 50% in size
#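 A cell-based growth assay was used: compounds that relieve NS1-induced slow growth of budding yeast raise OD600. Assay medium was yeast nitrogen base with ammonium sulphate and -URA supplement, pH 6.0, with 2% galactose.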
# CHX counter – affects cycloheximide protein synthesis inhibition readout, counter-screen; cell reporter, cycloheximide protein synthesis inhibition counterscreen; max response, %; actives 12% (n = 300,000); AID 2314; in the data active = max response mostly above about 13%, no sharp cut-off; inactive = mostly below about 14%; note: read at 38.3 µM for the half of the compounds with a filed dose; 0% is about no effect
# SARS PLP yeast – inhibitors of SARS-CoV papain-like protease in yeast; S. cerevisiae expressing SARS-CoV PLpro, growth rescue; Potency, µM (titrated, usually from 32.9 µM), without a hit: top-dose activity, positive = growth rescue, most hits filed as activators; actives 0.19% (n = 330,000); AID 485353; note: potency is the fitted concentration of half-maximal effect; 0% is about no effect; nearly all actives have a fitted effect of over 55% in size
# The depositor's hits bear a star; ? = inconclusive; nt = no result shown; + = active, no number. The list is not random: actives were taken first. Their share in the collection is about 12%. Unless noted, calls come from the whole dose curve.
SMILES,Shiga inhibitor,NS1 function inh,CHX counter,SARS PLP yeast
CCOc1ccc(C(=O)Nc2ccc3nc(N4CCN(CC)CC4)cc(C)c3c2)cc1,-17.5,5.5%,-8.1,0.2%
CC(C)(C)c1ccc(C(=O)Nc2ncn[nH]2)cc1,75.0*,-1.6%,33.2*,15.7%
COc1cc([N+](=O)[O-])cc(/C=N/NC(=O)C(C)Nc2ccccc2C)c1O (centres undefined),-10.5,9.2%,0.6,22.4µM*
O=C1C[C@@H](c2ccc(O[C@@H]3O[C@H](CO)[C@@H](O)[C@H](O)[C@H]3O)cc2)Oc2cc(O)ccc21,+,3.5%,20.4*,0.9%
O=S(=O)(NC1CCCC1)c1cc(F)ccc1F,-15.1,6.9%,6.1,-1.8%
CCN(CC)C(=O)COc1ccc2c3c(c(=O)oc2c1C)CCCC3,21.6,-28.0%,-2.9,-2.2%
Cc1ccc([N+](=O)[O-])cc1N/C=C1\CCCCC1=O,92.9*,nt,57.6*,-1.3%
O=C(Nc1ccc(F)cc1)C1CCCN(C2=NS(=O)(=O)c3ccccc32)C1 (centres undefined),nt,nt,nt,0.0%
C[C@H](Br)C(=O)c1ccc2cc(Br)c3ccccc3c2c1,nt,-7.2%,nt,nt
CN1CCc2c(sc(/N=C/c3cc(Cl)ccc3O)c2C#N)C1,101.1*,5.8%,51.7*,0.7%
COc1ccccc1C(=O)Nc1nnc(-c2ccc3c(c2)CCCC3)o1,39.1,-34.4%,18.2,-29.3%
Cc1ccc(/C(N)=N/OC(=O)CCc2ccccc2)cc1,91.0*,-17.2%,33.3*,-2.1%
Cc1cc(C)cc(NC(=O)C2CCCN(c3ncccn3)C2)c1 (centres undefined),2.3,-2.2%,11.5*,0.8%
Cc1cnc(NC(=O)c2cc3ccccc3o2)s1,46.7,3.1%,17.7*,-0.4%
Cc1nc2cc(NC(=O)c3ccco3)ccc2n1C,18.9,?,23.6*,-1.7%
CNS(=O)(=O)c1cc(Nc2ncnc3sccc23)ccc1C,1.6,-1.9%,5.0,-0.6%
O=C1NCCN/C1=C\C(=O)c1cccc(Br)c1,71.6*,-44.6%,34.2*,-4.3%
CCOC(=O)CSc1nc(C)c2cccc(C)c2n1,14.0,-3.7%,9.6,-1.9%
Cc1nc2sc3c(c2c2nnc(SCC(=O)NCc4ccco4)n12)CCCC3,+,-5.0%,27.6*,-17.5%
CC1C(=O)Nc2ccc(S(=O)(=O)N3CCCCCC3)cc21 (centres undefined),nt,nt,nt,1.0%
Cc1cc(C)n(-c2ncc(-c3ccccc3)nn2)n1,90.4*,-64.2%,57.2*,17.4%
Cc1cccc(NC(=O)CCNS(=O)(=O)c2ccc3[nH]c(=O)oc3c2)c1,4.8,26.6%,-3.3,7.2%
CCOC(=O)C1CCN(C(=O)C2CC(=O)N(c3ccc4c(c3)OCCO4)C2)CC1 (centres undefined),1.9,0.8%,-2.2,-0.5%
O=C(Nc1ccc(C#Cc2ccccc2)cc1)C1CC1,51.0*,-3.2%,44.2*,-19.0%
O=C(NC(=S)Nc1ccccc1CO)C1CCCCC1,nt,nt,nt,-8.7%
SMILES,Shiga inhibitor,NS1 function inh,CHX counter,SARS PLP yeast
Cc1ccc(OCCn2c(=O)n(C)c3ccccc32)cc1,104.5*,-6.7%,42.3*,-2.2%
CCCCC(C(=O)NC(C)c1ccccc1)C(=O)NC(C)c1ccccc1 (centres undefined),-6.4,-3.3%,-4.4,1.9%
CN(C)S(=O)(=O)c1cccc(NC(=S)NC(=O)C2CCCCC2)c1,66.7*,24.1%,41.2*,-1.1%
CCOC(=O)c1c(NC(=O)COC(=O)c2ccccn2)sc(C)c1C,nt,nt,nt,-2.8%
COc1cc(-c2nnn(Cc3ccccc3C)n2)cc(OC)c1OC,-2.0,-10.1%,-1.2,0.0%
Cc1ccc(NC(=O)CCNCc2ccco2)cc1S(=O)(=O)N(C)C,4.5,nt,1.1,0.4%
CCCN(CC(=O)Nc1ccc(F)c(F)c1F)C(=O)c1ccc(=O)n(Cc2ccccc2)n1,nt,nt,nt,5.5%
CCOc1cccc(-c2c(C(=O)N/N=C/c3ccc(C)o3)nnn2-c2nonc2N)c1,-5.2,14.4%,-9.4,-0.9%
O=C(Nc1ccc2c(c1)OCO2)c1ccc(Br)o1,69.1*,-78.1%,47.8*,-6.7%
COc1nc(N(C)C)nc(N(C#N)S(=O)(=O)c2ccc(C)cc2)n1,-6.0,11.4%,-2.9,2.4%
c1ccc2sc(NC3=NCCN3)nc2c1,65.4*,-54.1%,30.2*,-82.0%
CCc1cc(S(=O)(=O)N2CCN(C(=O)c3ccco3)CC2)ccc1OC,-3.3,-0.8%,-2.7,-4.7%
Clc1ccc(-n2ncc3c(N4CCCC4)ncnc32)cc1,120.4*,-7.8%,77.0*,-1.1%
Cn1cccc1/C=C(/C#N)c1ccc(F)cc1,37.5,nt,26.4*,0.6%
CC(NCc1ccc(F)cc1)C(=O)NC1CCCCC1 (centres undefined),53.1*,2.4%,7.1*,0.3%
COc1cccc(OCc2cc(C(=O)N3CCC(C(O)C(C)C)CC3)no2)c1 (centres undefined),5.8,-14.9%,22.5,-0.3%
O=C(Nc1ccc(OCc2ccccc2)cc1)c1cccs1,nt,1.3%,44.0*,-3.9%
CC(/C=C/c1ccc2c(c1)OCO2)=N\NC(=O)c1ccccc1,152.1*,nt,41.2*,-6.6%
Nc1nonc1-c1noc(-c2ccccc2Br)n1,37.5*,-6.6%,29.8*,-3.3%
CCN(CC)C(=O)c1ccc(NC(=O)COc2ccccc2F)cc1,76.3*,1.1%,22.4*,5.7%
Cc1ccn2cc(-c3cccc(S(=O)(=O)N4CCCC4)c3)nc2c1,98.0,-2.6%,18.5*,5.1%
CC1CCC(O)([C@](C)(C(=O)O)c2ccccc2)CC1 (some centres undefined),nt,-1.0%,nt,nt
CCOC(=O)/C=C1\SCC(=O)N1CC(=O)N1CCOCC1,2.1,nt,-2.2,11.5%
COCCn1cnc2c1c(=O)n(Cc1c(F)cccc1Cl)c(=O)n2Cc1ccccc1,-2.7,-19.0%,-2.8,-2.6%
NC(=NCCc1ccccc1)NS(=O)(=O)c1ccccc1F,-3.7,-1.5%,-2.4,8.7%
SMILES,Shiga inhibitor,NS1 function inh,CHX counter,SARS PLP yeast
Cc1cc(N2CCN(C)CC2)nc2ccc(NC(=O)CCC(=O)NCCc3ccc(Cl)cc3)cc12,-13.3,0.2%,1.2,0.0%
CC(C)Cn1c(O)c(N=NC(=O)c2cccc(S(=O)(=O)N3CCCCC3)c2)c2ccccc21,15.2,21.3%,-1.3,3.7%
CC(/C=C/c1ccc2c(c1)OCO2)=N\NC(=O)C(O)c1ccccc1 (centres undefined),9.9,-6.9%,6.5,-0.2%
Cc1ccc(NC(=O)Cn2nnc(-c3ccc4c(c3)OCO4)n2)cc1F,-2.9,-3.7%,-4.4,6.1%
Cc1ccnc(Nc2nc(-c3ccccc3)cs2)c1,89.5*,-12.3%,55.3*,-3.6%
Cc1ccc(NC(=O)COc2ccc(C3SCCS3)cc2)cc1,15.7,22.1%,17.0,3.3%
COc1ccc(NC(=O)c2ccc(C)cc2)c(OC)c1,96.3*,-4.6%,50.4*,-16.5%
CCOC(=O)c1sc(NC(=O)c2cccc(S(=O)(=O)N(CC)CC)c2)cc1C,-7.6,0.9%,-0.4,-5.8%
Cc1c(C(=O)NC2CCCCC2)oc2ccc(F)cc12,113.5*,-18.3%,50.9*,-3.8%
N=Cc1c(O)n(-c2ccc(C34CC5CC(CC(C5)C3)C4)cc2)c(=O)[nH]c1=O,27.0*,19.2%,47.9*,9.9%
O=C(Cn1ccn(-c2ccc(F)c(F)c2)c(=O)c1=O)NCCc1ccccc1,-8.7,0.7%,-1.3,-1.1%
Nc1cc(C(=O)OCC(=O)N2CCCC2=O)ccc1Cl,nt,nt,nt,0.7%
C[n+]1ccccc1/C=C/c1ccc(F)c(F)c1,nt,-13.2%,-2.2,-3.5%
CC(C)(C)c1ccc(-c2noc(CNC(=O)c3ccco3)n2)cc1,37.3,-9.8%,31.7*,-7.0%

# Compound activity (PubChem BioAssay)
